Experiment [1] relates to PRMT1 (protein arginine N-methyltransferase 1). In words: small molecules binding arginine methyltransferase PRMT1 – biochemical, small-molecule microarray, 635 nm fluorescence, primary screen (AID 1088).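 Note: binding of Prmt1 protein to compounds spotted on small-molecule microarray slides.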 The following applies: higher = more signal.
Experiment [2] is described as follows: growth effects on S. cerevisiae YJM789 – YJM789 clinical isolate, OD600, 24 h, basal, primary screen (AID 1089).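 Note: growth of clinical yeast isolate S. cerevisiae YJM 789 seeded 1000 cells per well; test concentration not given here.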 The note with it: higher = more signal, called active from +8 up or from −8 down.
Experiment [3] is described as follows: S. pombe growth modifiers, basal conditions – strain 972, OD600, 24 h, no modulator, primary screen (AID 1090).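 Note: basal condition with compound alone and no growth modifier present; test concentration not given here.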 The following applies: S. pombe 972 growth, higher = more signal, called active from +8 up or from −8 down.
Experiment [4] in a line: budding yeast growth modifiers under rapamycin – strain BY4716, OD600, 96 h, primary screen (AID 1091). Note: test concentration not given here. The note with it: S. cerevisiae BY4716 + rapamycin, higher = more signal, called active from +8 up or from −8 down.
For experiment [5], the target named is Torsin-1A-interacting protein 2 (Homo sapiens) (UniProt Q8NFQ8). Nature of the experiment: small molecules binding lysate-expressed LULL1 – cell lysate, human LULL1 lysate, 635/667 nm fluorescence, primary screen (AID 1092).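 Note: probe is lysate of COS7 cells overexpressing human LULL1; score merges per-feature 667 nm fluorescence with signal-to-noise.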 The following applies: small-molecule microarray, hLULL1 lysate binding, 635 nm fluorescence; higher = more signal.
Torsin-1A-interacting protein 2 (Homo sapiens), sequence (Q8NFQ8 whole entry, looked up): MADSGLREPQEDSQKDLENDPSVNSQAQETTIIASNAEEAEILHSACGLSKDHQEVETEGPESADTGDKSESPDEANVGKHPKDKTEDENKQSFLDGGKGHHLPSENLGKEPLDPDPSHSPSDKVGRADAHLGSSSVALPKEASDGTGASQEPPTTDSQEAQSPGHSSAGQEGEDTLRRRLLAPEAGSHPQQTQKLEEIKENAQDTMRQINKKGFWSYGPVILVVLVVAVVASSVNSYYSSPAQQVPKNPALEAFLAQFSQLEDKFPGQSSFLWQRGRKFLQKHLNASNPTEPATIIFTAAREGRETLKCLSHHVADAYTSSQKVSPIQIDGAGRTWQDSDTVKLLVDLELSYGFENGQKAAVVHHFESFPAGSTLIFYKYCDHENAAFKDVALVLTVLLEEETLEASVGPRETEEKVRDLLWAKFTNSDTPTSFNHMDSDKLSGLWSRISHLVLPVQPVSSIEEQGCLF
A short description of experiment [6]: optical density change of DRC41 E. coli – strain DRC41, OD650, 24 h, E. coli filamentation project, primary screen (AID 1093).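 Note: MC1000 strain lacking acrAB efflux and sulA so SOS filamentation is blocked; test concentration not given here.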 The note with it: E. coli DRC41 growth, higher = more signal, called active from +8 up or from −8 down.
Experiment [7] in a line: probe aLefty2 binding to arrayed compounds – biochemical, biotinylated probe, 635/667 nm fluorescence, primary screen (AID 1094).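 Note: score merges spot fluorescence near 667 nm with spot signal-to-noise ratio.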 The following applies: small-molecule microarray, higher = more signal.
For experiment [8], the system named is Noggin (protein binding on small-molecule microarray). In words: small molecules binding Noggin protein – biochemical, 635/667 nm fluorescence, primary screen (AID 1095).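 Note: score merges 667 nm feature fluorescence with signal to noise over triplicate slides.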 The note with it: 635 nm fluorescence, higher = more signal.
The target in experiment [9] is Neurogenic locus notch homolog protein 3 (Homo sapiens) (UniProt Q9UM47). In words: small molecules binding NOTCH3 protein – biochemical, 635/667 nm fluorescence, primary screen (AID 1096). The following applies: small-molecule microarray, 635 nm fluorescence, higher = more signal.
Neurogenic locus notch homolog protein 3 (Homo sapiens), sequence (Q9UM47 whole entry, looked up): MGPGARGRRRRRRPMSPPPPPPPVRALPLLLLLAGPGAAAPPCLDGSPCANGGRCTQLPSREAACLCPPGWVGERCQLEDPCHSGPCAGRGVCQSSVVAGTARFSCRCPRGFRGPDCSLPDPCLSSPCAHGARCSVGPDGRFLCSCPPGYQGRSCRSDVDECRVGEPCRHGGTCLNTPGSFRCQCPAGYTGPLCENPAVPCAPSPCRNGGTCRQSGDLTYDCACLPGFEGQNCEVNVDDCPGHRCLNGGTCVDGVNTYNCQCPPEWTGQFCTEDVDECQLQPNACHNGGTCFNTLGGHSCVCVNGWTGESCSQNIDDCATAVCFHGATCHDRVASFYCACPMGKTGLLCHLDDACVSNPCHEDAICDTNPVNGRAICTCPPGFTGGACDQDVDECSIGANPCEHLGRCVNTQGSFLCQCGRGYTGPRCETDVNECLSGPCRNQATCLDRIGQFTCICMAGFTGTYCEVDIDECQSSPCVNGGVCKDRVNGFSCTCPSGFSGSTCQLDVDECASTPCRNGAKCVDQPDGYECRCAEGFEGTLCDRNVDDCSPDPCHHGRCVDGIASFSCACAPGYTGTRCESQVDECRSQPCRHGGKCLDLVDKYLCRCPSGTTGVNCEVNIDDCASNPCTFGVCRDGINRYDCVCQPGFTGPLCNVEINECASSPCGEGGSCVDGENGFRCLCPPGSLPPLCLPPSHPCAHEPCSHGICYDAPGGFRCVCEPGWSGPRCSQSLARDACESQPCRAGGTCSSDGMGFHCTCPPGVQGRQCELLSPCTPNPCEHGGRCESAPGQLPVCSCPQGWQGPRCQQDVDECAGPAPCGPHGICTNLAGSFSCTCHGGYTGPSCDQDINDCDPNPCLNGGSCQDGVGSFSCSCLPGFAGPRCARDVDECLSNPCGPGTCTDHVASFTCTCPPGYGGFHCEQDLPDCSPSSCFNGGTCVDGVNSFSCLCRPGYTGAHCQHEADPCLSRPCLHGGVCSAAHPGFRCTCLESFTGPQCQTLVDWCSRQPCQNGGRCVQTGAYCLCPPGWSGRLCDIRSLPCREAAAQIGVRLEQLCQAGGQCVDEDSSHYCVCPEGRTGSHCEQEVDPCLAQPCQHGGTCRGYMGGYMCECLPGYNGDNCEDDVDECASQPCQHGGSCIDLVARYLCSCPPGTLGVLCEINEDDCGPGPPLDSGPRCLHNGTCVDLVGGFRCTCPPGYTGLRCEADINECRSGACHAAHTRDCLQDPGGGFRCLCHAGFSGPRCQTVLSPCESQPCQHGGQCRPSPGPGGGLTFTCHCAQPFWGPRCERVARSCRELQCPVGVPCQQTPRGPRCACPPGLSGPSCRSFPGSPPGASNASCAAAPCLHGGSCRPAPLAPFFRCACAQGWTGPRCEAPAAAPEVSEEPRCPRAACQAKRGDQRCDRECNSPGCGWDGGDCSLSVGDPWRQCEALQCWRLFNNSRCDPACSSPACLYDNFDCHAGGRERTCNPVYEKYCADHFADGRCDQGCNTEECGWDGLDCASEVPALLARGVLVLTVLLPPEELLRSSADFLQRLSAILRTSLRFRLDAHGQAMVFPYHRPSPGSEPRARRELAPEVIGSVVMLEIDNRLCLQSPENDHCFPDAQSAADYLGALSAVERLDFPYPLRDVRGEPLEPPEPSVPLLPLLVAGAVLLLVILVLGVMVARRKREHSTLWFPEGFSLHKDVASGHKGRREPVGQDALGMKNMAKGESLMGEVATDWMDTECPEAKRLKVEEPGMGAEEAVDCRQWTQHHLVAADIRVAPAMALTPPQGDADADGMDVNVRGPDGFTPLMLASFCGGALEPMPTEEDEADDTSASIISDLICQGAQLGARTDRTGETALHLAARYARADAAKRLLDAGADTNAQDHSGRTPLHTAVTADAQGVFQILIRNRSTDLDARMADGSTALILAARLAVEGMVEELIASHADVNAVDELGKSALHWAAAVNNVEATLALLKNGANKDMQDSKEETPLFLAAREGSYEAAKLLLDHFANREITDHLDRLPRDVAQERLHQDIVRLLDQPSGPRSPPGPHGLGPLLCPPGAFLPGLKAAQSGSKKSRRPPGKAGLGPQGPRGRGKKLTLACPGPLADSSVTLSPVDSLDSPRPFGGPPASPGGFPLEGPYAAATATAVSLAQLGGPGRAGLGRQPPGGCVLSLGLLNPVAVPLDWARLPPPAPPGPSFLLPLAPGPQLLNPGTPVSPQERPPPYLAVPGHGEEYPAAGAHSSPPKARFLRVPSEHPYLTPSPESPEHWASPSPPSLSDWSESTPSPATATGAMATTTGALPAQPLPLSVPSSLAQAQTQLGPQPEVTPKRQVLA
A short description of experiment [10]: probe aEGFR binding to arrayed compounds – biochemical, biotinylated probe, 635/667 nm fluorescence, primary screen (AID 1097).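 Note: probe is a biotinylated anti-EGFR antibody binding compounds printed on slides; score combines fluorescence near 667 nm and signal to noise of each spot.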 The following applies: small-molecule microarray, higher = more signal.

Active and inactive are the calls of the source.

As to `CN(C)CCCNC(=O)[C@@]1(C)c2ccccc2C(=O)N(Cc2cc(F)cc(C(F)(F)F)c2)[C@H]1c1ccc(CO)cc1`, the composite z-score in experiment [1] was 0.936; in [5], 3.12; in [7], -0.203; in experiment [8], -0.986; in experiment [9], -0.604; in experiment [10] it was -0.237. In addition, the z-score is -1.46 (inactive) in experiment [2], -2.05 (inactive) in [3], -2.02 (inactive) in experiment [4] and 0.0544 (inactive) in experiment [6].
As for `O=C1OCCC=C[C@H]2OC34C=CCN(CCN5CCOCC5)C(=O)[C@H]3N(CCCCCCO)C(=O)[C@@H]4C12` (stereo not given in full), the composite z-score in [1] is 0.358; in experiment [5], 0.562; in experiment [7] it was -0.294; in experiment [8], -0.627; in experiment [9], -0.017; in [10] it was -0.251. Moreover, the z-score is 0.807 (inactive) in experiment [2], -1 (inactive) in experiment [3], 0.201 (inactive) in experiment [4] and 0.15 (inactive) in experiment [6].
Consider `CCOC(=O)[C@H]1CC=C2CC1C(=O)N1CCC[C@@H]1[C@@H]2O[Si](C)(C)C(C)(C)C` (stereo not given in full), for which the composite z-score in experiment [1] was -0.295; in experiment [5], 0.368; in experiment [7], -0.376; in experiment [8], 0.451; in [9], -0.979; in experiment [10], -0.265. For the same compound, the z-score is -2.4 (inactive) in experiment [2], -21.2 (active) in experiment [3], -1.8 (inactive) in [4] and -0.558 (inactive) in [6].
Regarding `NCCCCCNC(=O)[C@@H]1C[C@@H]2C(=O)NCC(=O)N2[C@@H]1c1ccc(O)cc1`, the composite z-score in experiment [1] was 1.53; in [5], 2.51; in experiment [7], -0.145; in [8] it was 1.37; in experiment [9], 0.892; in experiment [10] it was -0.192. Moreover, the z-score was -0.491 (inactive) in [2], -0.723 (inactive) in experiment [3], 0.124 (inactive) in [4] and -0.031 (inactive) in [6].
As to `CC1CC/C=C\[C@H]2OC34C=CCN(C(C)(C)C)C(=O)[C@H]3N(CCCCCCO)C(=O)[C@@H]4C2C(=O)O1` (stereo not given in full), the composite z-score in experiment [1] is -0.005; in [5], 1.4; in experiment [7], -0.183; in experiment [8], -0.597; in experiment [9] it was 0.0452; in [10] it was -0.371. In addition, the z-score was -0.242 (inactive) in experiment [2], -0.357 (inactive) in experiment [3], -0.19 (inactive) in experiment [4] and -0.31 (inactive) in experiment [6].
As for `CS(=O)(=O)CCOC(=O)C1=CC(CCCO)=CC(c2ccc(CN3CCCC3)cc2)N(Cc2cc3c(cc2Br)OCO3)C=C1C(=O)OCCS(C)(=O)=O` (stereo not given), the composite z-score in experiment [1] turned out to be 1.46; in experiment [5] it was 2.5; in [7], 0.0417; in [8] it was 0.334; in [9], 1.15; in experiment [10] it was 0.101. The z-score in experiment [2] is 0.978 (inactive); in experiment [3] it was -5.34 (inactive); in [4], -1.62 (inactive); in experiment [6], -0.567 (inactive).
`C=C/C=C/[C@H]1C(=C)CN([C@@H](Cc2ccccc2)C(=O)OC)[C@@H]1[C@H](O)Cc1ccccc1`: the composite z-score is -0.473 in experiment [1]; 0.428 in experiment [5]; -0.149 in [7]; -0.219 in experiment [8]; -0.0424 in [9]; -0.316 in experiment [10]. For the same compound, the z-score in [2] was -0.15 (inactive); in [3] it was -1.35 (inactive); in experiment [4], -0.557 (inactive); in experiment [6], 0.311 (inactive).
Regarding `COC(=O)[C@@]1(Cc2ccc(F)cc2)[C@@H]2[C@@H](CC(=O)[C@H]2CC(=O)C(=O)N(C)C)CN1C(=O)c1ccccc1`, the composite z-score in experiment [1] worked out at 0.781; in experiment [5], 2.43; in experiment [7], 0.288; in experiment [8], 0.221; in experiment [9] it was 1.08; in [10], 0.4. Moreover, the z-score in [2] was 0.658 (inactive); in experiment [3], 2.12 (inactive); in experiment [4], 2.7 (inactive); in experiment [6] it was -0.874 (inactive).
As to `CC(C)(C)OC(=O)CC[C@]1(C(=O)O)N=C(c2ccc(OCCCO)cc2)O[C@H]1c1ccccc1N=[N+]=[N-]`, the composite z-score in experiment [1] turned out to be 0.938; in experiment [5], 3; in experiment [7] it was 1.1; in experiment [8], 0.189; in experiment [9] it was 0.41; in experiment [10], 0.285. Besides, the z-score in [2] was 0.0071 (inactive); in experiment [3], 0.179 (inactive); in [4], -0.668 (inactive); in experiment [6], -0.0096 (inactive).
`C=CCOC(=O)[C@@H]1[C@H]2C(=O)O[C@H](c3ccccc3)[C@H](c3ccccc3)N2[C@H](c2ccc(OCCOC(=O)[C@@H]3C[C@@H]4C(=O)N[C@@H](CCCC[N+](C)(C)C)C(=O)N4[C@@H]3c3cccc(OCCO)c3)cc2)[C@@]12C(=O)Nc1ccc(I)cc12`: the composite z-score in experiment [1] was 1.56; in [5], 2.94; in experiment [7], -0.0063; in [8] it was 1.47; in experiment [9] it was 1.13; in experiment [10], 0.0321. Further, the z-score is 1.02 (inactive) in experiment [2], -0.945 (inactive) in experiment [3], 0.115 (inactive) in experiment [4] and -0.674 (inactive) in [6].
As for `CC(C)(C)OC(=O)CC[C@]1(C(=O)NCC(O)CO)COC(c2ccc(OCCCO)cc2)=N1` (stereo not given in full), the composite z-score in [1] was 0.281; in [5], 3.71; in experiment [7] it was -0.12; in experiment [8], -0.579; in experiment [9] it was -0.0234; in experiment [10], 0.0287. Further, the z-score in experiment [2] was 0.65 (inactive); in [3] it was 1 (inactive); in experiment [4] it was 0.977 (inactive); in [6], -0.0576 (inactive).
Regarding `COCCCN1C(=O)[C@@]2(c3ccc([N+](=O)[O-])cc3)CC(=O)N(C3CCCCC3)[C@@H]2c2ccc(CO)cc21`, the composite z-score in [1] was 0.996; in [5] it was -0.701; in experiment [7], -0.0782; in [8], 0.549; in [9] it was -0.37; in experiment [10], -0.128. Moreover, the z-score in [2] was 0.134 (inactive); in experiment [3] it was 0.734 (inactive); in [4] it was -1.35 (inactive); in experiment [6], 0.56 (inactive).
For the compound `CN1C2C=C(CCCO)C(C3C(=O)N(C(N)=O)C(=O)C32)C1c1ccc(CN2CCCC2)cc1` (stereo not given), the composite z-score was -0.378 in [1]; -0.736 in experiment [5]; -0.253 in experiment [7]; -0.354 in experiment [8]; -0.615 in [9]; -0.242 in experiment [10]. Further, the z-score in experiment [2] is -1.64 (inactive); in experiment [3] it was 0.715 (inactive); in experiment [4], -0.55 (inactive); in [6], 0.194 (inactive).
